Results filed as inconclusive are left out. Where a call stands in place of a potency, no number is given. The source made the active and inactive calls. The call rests on the fitted dose curve; in most records, active means well fitted inhibition curve with a large enough effect; inconclusive means small, poorly fitted or top-dose-only effect; inactive means no such curve, though single readings can be large or run the other way.
The compounds below were run on Zika virus NS2B-NS3 protease (unlinked) (assay: Optimization of GU AMC qHTS for Zika virus inhibitors: Unlinked NS2B-NS3 protease assay (AID 1347151; further: nearly all actives have a fitted effect of over 80% in size)). Conditions: recombinant ZIKV NS2B-NS3 protease, fluorogenic AMC substrate; series mostly up to 52.5 µM.
In short: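 Percent inhibition is derived from the 15-min change in AMC fluorescence, normalized against no-inhibitor and no-enzyme controls, then fitted to a 4-parameter Hill curve. Aprotinin was the intraplate control.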
`CN[C@H](CC(C)C)C(=O)N[C@H]1C(=O)N[C@@H](CC(N)=O)C(=O)N[C@H]2C(=O)N[C@H]3C(=O)N[C@H](C(=O)N[C@H](C(=O)O)c4cc(O)cc(O)c4-c4cc3ccc4O)[C@H](O)c3ccc(c(Cl)c3)Oc3cc2cc(c3O[C@@H]2O[C@H](CO)[C@@H](O)[C@H](O)[C@H]2O[C@H]2C[C@](C)(N)[C@H](O)[C@H](C)O2)Oc2ccc(cc2Cl)[C@H]1O` was tested, and the Potency was “inactive”.
With `CC(C)Cc1ccc([C@H](C)C(=O)O)cc1` the Potency was “inactive”.
In the case of `Cn1ncc(S(=O)(=O)Cc2ccccc2)c(Br)c1=O`, the Potency is reported as “inactive”.
For `CC(=O)N[C@H](C(=O)O)C(C)(C)SN=O`, the Potency was “inactive”.
In the case of `CC[C@H]1OC(=O)[C@H](C)[C@@H](O[C@H]2C[C@@](C)(OC)[C@@H](O)[C@H](C)O2)[C@H](C)[C@@H](O[C@@H]2O[C@H](C)C[C@H](NC)[C@H]2O)[C@](C)(O)C[C@@H](C)CN(C)[C@H](C)[C@@H](O)[C@]1(C)O`, the Potency is reported as “inactive”.
For `Cc1cc(NC2CCCCC2)nc(-n2nc(C)cc2C)n1`, the Potency was “inactive”.
With `N#C/C(=C\c1ccc(O)c(O)c1)C(=O)c1ccc(O)c(O)c1` the Potency was 1.19 µM (active).
With `C=CC(N)CCC(=O)O` (stereo not drawn) the Potency was “inactive”.
In the case of `Cc1cn([C@H]2CC(N=[N+]=[N-])[C@@H](CO)O2)c(=O)[nH]c1=O` (stereo partly drawn), the Potency is reported as “inactive”.
For `Oc1cc(O)cc(/C=C/c2ccc(O)c(O)c2)c1`, the Potency was 23.8 µM (active).
`CC(C)c1cccc(C(C)C)c1N1C(=O)c2ccc(O)cc2C1=O` was tested, and the Potency was “inactive”.
`COCCOc1cc2ncnc(Cl)c2cc1OCCOC` was tested, and the Potency was “inactive”.
With `CN1C2CCC1CC(OC(=O)C(O)c1ccccc1)C2` (stereo not drawn) the Potency was “inactive”.
With `O=C(/C=C/c1ccc(O)cc1)c1ccc(O)cc1O` the Potency was “inactive”.
With `S=C(S)OC1CC2CC1C1CCCC21` (stereo not drawn) the Potency was “inactive”.
In the case of `CC(C)(C)c1ccc(S(=O)(=O)/C=C/C#N)cc1`, the Potency is reported as “inactive”.
In the case of `CN1C2CC(OC(=O)[C@H](CO)c3ccccc3)CC1C1OC12` (stereo partly drawn), the Potency is reported as “inactive”.
`NCCCS(=O)(=O)O` was tested, and the Potency was “inactive”.
In the case of `COC1=C(OC)C(=O)c2ccccc2C1=O`, the Potency is reported as “inactive”.
`CN(C)CCC(c1ccc(Cl)cc1)c1ccccn1` (stereo not drawn) was tested, and the Potency was “inactive”.
In the case of `Nc1nc2c(ncn2[C@@H]2O[C@H](CO)[C@@H](O)[C@@H]2O)c(=O)[nH]1`, the Potency is reported as “inactive”.
In the case of `O=C(/C=C/c1ccc(O)c(O)c1)OCCc1ccccc1`, the Potency is reported as 6.7 µM (active).
In the case of `CN(C)C(N)=NCCC[C@H](N)C(=O)O`, the Potency is reported as “inactive”.
In the case of `N#C/C(=C\c1ccc(-c2cc(Cl)ccc2Cl)o1)C(=O)Nc1cccc2ncccc12`, the Potency is reported as 26.7 µM (active).
For `CC1(C)CCC=[N+]1[O-]`, the Potency was “inactive”.
With `CO[C@H]1O[C@@H]2O[C@]3(C)CC[C@@H]4[C@@H](C)CC[C@H]([C@H]1C)[C@]24OO3` the Potency was “inactive”.
For `O=C1NCc2c1c1c3ccccc3[nH]c1c1[nH]c3ccccc3c21`, the Potency was 23.8 µM (active).
For `CN1CCc2cccc3c2C1Cc1ccc(O)c(O)c1-3` (stereo not drawn), the Potency was 26.7 µM (active).
In the case of `OCC1O[C@H](O)C(Cl)C(O)C1O` (stereo partly drawn), the Potency is reported as “inactive”.
In the case of `NCCSSCCN`, the Potency is reported as “inactive”.
`O=C(CCc1ccncc1)NNC(=O)N1Cc2ccccc2Oc2ccc(Cl)cc21` was tested, and the Potency was “inactive”.
`NC(CCCP(=O)(O)O)C(=O)O` (stereo not drawn) was tested, and the Potency was “inactive”.
In the case of `NCCCCCCCCCCN`, the Potency is reported as “inactive”.
`CCOC(=O)C1=C(C)NC(C)=C(C(=O)OCC)C1c1c(F)c(F)c(F)c(F)c1F` was tested, and the Potency was 23.8 µM (active).
With `CC[C@H]1OC(=O)[C@H](C)C(O[C@H]2C[C@@](C)(OC)[C@@H](O)[C@H](C)O2)[C@H](C)[C@@H](OC2O[C@H](C)C[C@H](N(C)C)[C@H]2O)[C@](C)(O)C[C@@H](C)CN(C)[C@H](C)[C@@H](O)[C@]1(C)O` (stereo partly drawn) the Potency was “inactive”.
`Cn1c(=O)c(-c2c(Cl)cccc2Cl)cc2cnc(Nc3ccc(N4CCOCC4)cc3)nc21` was tested, and the Potency was “inactive”.
`CCOC(=O)N1CCN(/[N+]([O-])=N/Oc2ccc([N+](=O)[O-])cc2[N+](=O)[O-])CC1` was tested, and the Potency was “inactive”.
With `Nc1nc(OCC2CCCCC2)c2[nH]cnc2n1` the Potency was “inactive”.

Reference: PubChem BioAssay (NCATS)
Potency means the concentration at half of the fitted maximal effect.
